Counter-ions that a name gives are not always drawn. ± gives the standard deviation of the averaged measurements. Over roughly 1,700 compounds, “cell number in HSV-1-infected wells relative to infected DMSO wells (H2B-RFP signal)” has its median near 100; the highest 2% begin near 140. This excerpt belongs to a sample that is enriched for the highest values.
Test system: A549 infected with HSV-1
Experiment: cell number in HSV-1-infected wells relative to infected DMSO wells (H2B-RFP signal); higher = more surviving cells (uninfected or antiviral-protected wells give about 200%; low = toxicity)
Conditions: 10 µM; 48 h; MOI: 0.1
Description: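 Selleck FDA-approved library (L1300) screened in duplicate at 10 µM on A549 H2B-mRuby cells in 384-well plates, infected with HSV-1 strain 17 YFP-ICP4 at MOI 0.1 one hour before drug addition. Imaged after 2 days at 37°C. Cell growth (H2B-RFP) and infection (ICP4-YFP) are expressed as % of DMSO-treated wells. Hits: growth >90% and infection <20% of DMSO.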

In order of falling “cell number in HSV-1-infected wells” value:
1. Nc1nc2c(ncn2COCCO)c(=O)[nH]1 [Aciclovir]  225 ± 2.6%
2. CC(C)[C@H](N)C(=O)OCC(CO)OCn1cnc2c(=O)[nH]c(N)nc21 (some centres undefined) [Valganciclovir HCl]  207 ± 2.2%
3. Nc1nc2c(ncn2COC(CO)CO)c(=O)[nH]1 [Ganciclovir]  192.4 ± 0.4%
4. CC(C)[C@H](N)C(=O)OCCOCn1cnc2c(=O)nc(N)[nH]c21 [Valaciclovir HCl]  167 ± 22%
5. Nc1ccn(C[C@@H](CO)OCP(=O)(O)O)c(=O)n1 [Cidofovir]  164 ± 11%
6. Cc1c(O)cccc1C(=O)N[C@@H](CSc1ccccc1)[C@H](O)CN1C[C@H]2CCCC[C@H]2C[C@H]1C(=O)NC(C)(C)C [Nelfinavir Mesylate]  157 ± 33%
7. Cc1ccc(Cl)c(Nc2ccccc2C(=O)O)c1Cl [Meclofenamate Sodium]  156 ± 21%
8. CCOC(=O)[C@H]1O[C@@H]1C(=O)N[C@@H](CC(C)C)C(=O)NCCC(C)C [Aloxistatin]  150.2 ± 0.33%
9. C=C1[C@H](CO)[C@@H](O)C[C@@H]1n1cnc2c(=O)[nH]c(N)nc21 [Entecavir Hydrate]  150 ± 12%
10. CN(C)CCOC(c1ccc(Cl)cc1)c1ccccn1 (centres undefined) [CarbinoxaMine Maleate]  148 ± 27%
11. OC[C@@H](O)[C@H](O)[C@@H](O)CO [Xylitol]  146 ± 3%
12. Cc1ccccc1-c1cc(N2CCN(C)CC2)ncc1N(C)C(=O)C(C)(C)c1cc(C(F)(F)F)cc(C(F)(F)F)c1 [Netupitant]  146 ± 30%
13. CC[C@H](C)[C@H](NC(=O)[C@@H]1CCCN1C(=O)CNC(=O)[C@H](Cc1ccccc1)NC(=O)[C@H](CC(N)=O)NC(=O)[C@H](CC(N)=O)NC(=O)[C@H](CO)NC(=O)[C@H](CO)NC(=O)[C@H](Cc1c[nH]cn1)NC(=O)[C@@H](NC(=O)[C@H](CC(C)C)NC(=O)[C@H](Cc1ccccc1)NC(=O)[C@H](CC(N)=O)NC(=O)[C@H](C)NC(=O)[C@H](CC(C)C)NC(=O)[C@H](CCCNC(=N)N)NC(=O)[C@H](CCC(N)=O)NC(=O)[C@@H](NC(=O)[C@H](C)NC(=O)[C@@H]1CSSC[C@H](NC(=O)[C@@H](N)CCCCN)C(=O)N[C@@H](CC(N)=O)C(=O)N[C@@H]([C@@H](C)O)C(=O)N[C@@H](C)C(=O)N[C@@H]([C@@H](C)O)C(=O)N1)[C@@H](C)O)C(C)C)C(=O)N[C@@H](CC(C)C)C(=O)N1CCC[C@H]1C(=O)N1CCC[C@H]1C(=O)N[C@H](C(=O)N[C@@H](CC(N)=O)C(=O)N[C@H](C(=O)NCC(=O)N[C@@H](CO)C(=O)N[C@@H](CC(N)=O)C(=O)N[C@H](C(=O)N[C@@H](Cc1ccc(O)cc1)C(N)=O)[C@@H](C)O)C(C)C)[C@@H](C)O [Pramlintide Acetate]  134 ± 20%
14. C=C1[C@H](CO)[C@@H](O)C[C@@H]1n1cnc2c(=O)[nH]c(N)nc21 [Entecavir]  130 ± 39%
15. N[C@@H](CS)C(=O)O [L-Cysteine HCl]  129 ± 9.3%
16. CCCCS(=O)(=O)N[C@@H](Cc1ccc(OCCCCC2CCNCC2)cc1)C(=O)O [Tirofiban Hydrochloride]  128 ± 12%
17. CN1CCC(=C2c3ccccc3CCn3c(C=O)cnc32)CC1 [Alcaftadine]  127.9 ± 0.97%
18. O=C1/C(=C2\Nc3ccc(S(=O)(=O)O)cc3C2=O)Nc2ccc(S(=O)(=O)O)cc21 [Indigo carmine]  126 ± 4.3%
19. O=c1[nH]cnc2c1ncn2[C@@H]1O[C@H](CO)[C@@H](O)[C@H]1O [Inosine]  126 ± 7.8%
20. Cc1c(Cl)cccc1Nc1ccccc1C(=O)O [Tolfenamic Acid]  120 ± 2%
21. CC(C)(CO)C(O)C(=O)NCCC(=O)O [Calcium D-Panthotenate]  118 ± 22%
22. CCOC(=O)CCC(=O)O[C@H]1[C@H](O[C@@H]2[C@@H](C)[C@H](O[C@H]3C[C@@](C)(OC)[C@@H](O)[C@H](C)O3)[C@@H](C)C(=O)O[C@H](CC)[C@@](C)(O)[C@H](O)[C@@H](C)C(=O)[C@H](C)C[C@@]2(C)O)O[C@H](C)C[C@@H]1N(C)C [Erythromycin Ethylsuccinate]  118 ± 17%
23. Nc1c(Br)cc(Br)cc1CN[C@H]1CC[C@H](O)CC1 [Ambroxol HCl]  117 ± 21%
24. C[C@]1(COc2ccc(N3CCC(Oc4ccc(OC(F)(F)F)cc4)CC3)cc2)Cn2cc([N+](=O)[O-])nc2O1 [Delamanid]  117 ± 18%
25. Clc1ccc2c(c1)CCc1cccnc1C2=C1CCNCC1 [Desloratadine]  116 ± 6.4%
26. O=C(O)c1cccc(-c2noc(-c3ccccc3F)n2)c1 [Ataluren (PTC124)]  116 ± 9.6%
27. CCCCC(CC)COC(=O)C(C#N)=C(c1ccccc1)c1ccccc1 (centres undefined) [Octocrylene]  115 ± 4.8%
28. Nc1c(CC(=O)O)cccc1C(=O)c1ccccc1 [Amfenac Sodium Monohydrate]  115 ± 14%
29. CS(=O)(=O)Nc1cc2occ(NC=O)c(=O)c2cc1Oc1ccccc1 [Iguratimod]  108 ± 15%
30. OC[C@@H](O)[C@@H](O)[C@H](O)[C@H](O)CO [D-Mannitol]  107 ± 11%
31. Nc1ccn([C@H]2CC[C@@H](CO)O2)c(=O)n1 [Zalcitabine]  105 ± 7%
32. COc1cc2c(cc1Cc1cccc(Cl)c1F)c(=O)c(C(=O)O)cn2[C@H](CO)C(C)C [Elvitegravir (GS-9137, JTK-303)]  105 ± 10%
33. CCCc1ncc(C[n+]2ccccc2C)c(N)n1 [Amprolium HCl]  105 ± 10%
34. Cn1nnc(-c2ccc(-c3ccc(N4C[C@H](CO)OC4=O)cc3F)cn2)n1 [Tedizolid]  104 ± 5.8%
35. CC1(C)S[C@@H]2[C@H](NC(=O)[C@H](N)c3ccccc3)C(=O)N2[C@H]1C(=O)OCOC(=O)[C@@H]1N2C(=O)C[C@H]2S(=O)(=O)C1(C)C [Sultamicillin]  104 ± 5.9%
36. CCC1(c2c[nH]cn2)Cc2ccccc2C1 [Atipamezole]  103 ± 19%
37. CN(C)CCOC(c1ccccc1)c1ccccc1 [Diphenhydramine HCl]  102 ± 25%
38. O=c1[nH]cnc2c1ncn2[C@H]1CC[C@@H](CO)O1 [Didanosine]  99.6 ± 8.7%
39. OC[C@@H](O)CN1CCN(c2ccccc2)CC1 [Levodropropizine]  99.4 ± 1.6%
40. COc1cc(S(=O)(=O)O)ccc1O [Sulfogaiacol]  98.6 ± 40%
41. OC[C@@H](O)[C@@H](O)[C@H](O)[C@@H](O)CO [Sorbitol]  97.2 ± 17%
42. C[C@@H](O)[C@@H]1NC(=O)[C@H](CCCCN)NC(=O)[C@@H](Cc2c[nH]c3ccccc23)NC(=O)[C@H](Cc2ccccc2)NC(=O)[C@@H](NC(=O)[C@H](N)Cc2ccccc2)CSSC[C@@H](C(=O)N[C@H](CO)[C@@H](C)O)NC1=O [Octreotide Acetate]  96.3 ± 13%
43. CCC1(c2c[nH]cn2)Cc2ccccc2C1 [Atipamezole hydrochloride]  95.8 ± 8.9%
44. CC1(C)S[C@@H]2[C@H](NC(=O)[C@H](C(=O)O)c3ccsc3)C(=O)N2[C@H]1C(=O)O [Ticarcillin sodium]  95.4 ± 22%
45. Cc1cc(-c2ccccc2)nnc1NCCN1CCOCC1 [Minaprine dihydrochloride]  94.3 ± 12%
46. CN(C)CCC(c1ccc(Cl)cc1)c1ccccn1 (centres undefined) [Chlorpheniramine Maleate]  94.3 ± 16%
47. Cc1cccc(Nc2ccccc2C(=O)O)c1C [Mefenamic Acid]  94.2 ± 6%
48. CC(O)C(=O)O.N (centres undefined) [Ammonium lactate]  91.3 ± 9.4%
49. C[C@@H](O)[C@H]1C(=O)N2C(C(=O)[O-])=C(SC3Cn4cnc[n+]4C3)[C@H](C)[C@H]12 (some centres undefined) [Biapenem]  91.1 ± 10%
50. C[C@H](CCC(=O)O)[C@H]1CC[C@H]2[C@@H]3C(=O)C[C@@H]4CC(=O)CC[C@]4(C)[C@H]3CC(=O)[C@]12C [Dehydrocholic acid]  89.8 ± 1.7%
51. CCCCCCCCCCCCCCCC(=O)O[C@@H]1[C@@H](O)[C@@H](O)[C@@H]([C@H](NC(=O)[C@@H]2C[C@@H](CCC)CN2C)[C@H](C)Cl)O[C@@H]1SC [Clindamycin palmitate HCl]  85.3 ± 3.2%
52. CC(C)C[C@H](NC(=O)[C@@H](NC(=O)c1cccc(-c2ccccc2)n1)[C@@H](C)O)B(O)O  79.7 ± 13%
53. CCn1c(=O)c(-c2cc[nH]n2)cc2c(C)nc(N)nc21  79.6 ± 6.9%
54. O=C(Nc1nc2cccc(-c3ccc(CN4CCS(=O)(=O)CC4)cc3)n2n1)C1CC1 [Filgotinib (GLPG0634)]  76.8 ± 6.2%
55. CC(C)(C)c1cc(C(C)(C)C)c(NC(=O)c2c[nH]c3ccccc3c2=O)cc1O [Ivacaftor (VX-770)]  64.8 ± 7%
56. O=C(O)C(=O)O.[NH-][C@@H]1CCCC[C@H]1[NH-].[Pt+2] [Oxaliplatin]  64.1 ± 10%
57. Nc1c(Br)cc(Br)cc1CN[C@H]1CC[C@H](O)CC1 [Ambroxol]  63.56 ± 0.013%
58. Nc1ccn([C@@H]2O[C@H](CO)[C@@H](O)[C@@H]2O)c(=O)n1 [Cytarabine hydrochloride]  51.7 ± 21%
59. Nc1ccn([C@@H]2O[C@H](CO)[C@@H](O)[C@@H]2O)c(=O)n1 [Cytarabine]  44.2 ± 11%
60. COc1ccc(C[C@H](N)C(=O)N[C@H]2[C@@H](O)[C@H](n3cnc4c(N(C)C)ncnc43)O[C@@H]2CO)cc1 [Puromycin 2HCl]  41.2 ± 1.6%
61. CC(C)OC(=O)CCC/C=C\C[C@@H]1[C@@H](/C=C/[C@@H](O)COc2cccc(C(F)(F)F)c2)[C@H](O)C[C@@H]1O [Travoprost]  39.8 ± 12%
62. O=C(c1ccc(F)c(F)c1Nc1ccc(I)cc1F)N1CC(O)([C@@H]2CCCCN2)C1 [Cobimetinib (GDC-0973, RG7420)]  32.6 ± 21%
63. CC(=O)c1cc2c(o1)C(=O)c1ccccc1C2=O [Napabucasin]  27.4 ± 21%
64. Cc1ccc(C(=O)N(CCCN)[C@@H](c2nc3cc(Cl)ccc3c(=O)n2Cc2ccccc2)C(C)C)cc1  12.9 ± 5.4%

Reference: the supplement of paper PMC11537057
